These results are taken from PubChem BioAssay (Tox21).

Molecules are shown by their SMILES. Several values for one entry are separate records, joined by “and”; a condition that tells them apart may be missing. Identical values can stand only once. Results filed as inconclusive are left out. Some compounds were tested as several samples or in several runs, with calls that do not always agree. Activity calls are given as the source filed them. Unless noted, the call rests on the fitted dose curve; in most records, active means well fitted cell-killing curve with a large enough effect in the repeat runs; inconclusive means weak or mixed curves, or effect the other way; inactive means no such curve, though single readings can be large or run the other way. Starred links: 1 amine or outer side, 2 acyl side, 3 side chain; linkers in the order of their positions; H or OH if unused. Positions of bridges follow the written chain, without caps; N, C: chain ends. Non-standard residues stand in square brackets, D forms with d. Residues, ends and D or L forms follow the SMILES beside them. Chains are numbered I, II in the order given. Actinocin(9to1) = Cc1c2oc3c(C)ccc(C(=O)[*:1])c3nc-2c(C(=O)[*:2])c(N)c1=O; NMeV = CN[C@H](C(=O)O)C(C)C; Sar = CNCC(=O)O
On the % scale 0 is the no-effect control and ±100 the full control effect.

Vitamin D3 receptor (Homo sapiens), sequence (P11473 whole entry, looked up): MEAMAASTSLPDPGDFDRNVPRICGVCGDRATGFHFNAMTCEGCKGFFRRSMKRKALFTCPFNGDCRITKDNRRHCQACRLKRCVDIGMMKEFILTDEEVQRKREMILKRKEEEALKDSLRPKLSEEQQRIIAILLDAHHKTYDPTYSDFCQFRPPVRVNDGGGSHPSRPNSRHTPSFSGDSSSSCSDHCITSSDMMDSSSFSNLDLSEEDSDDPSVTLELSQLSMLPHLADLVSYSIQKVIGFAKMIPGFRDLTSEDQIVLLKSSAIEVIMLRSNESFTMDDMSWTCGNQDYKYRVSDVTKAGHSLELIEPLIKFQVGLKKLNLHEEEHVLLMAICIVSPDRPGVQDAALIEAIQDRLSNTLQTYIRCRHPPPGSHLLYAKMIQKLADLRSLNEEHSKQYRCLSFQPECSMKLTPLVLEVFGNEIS

The target in the first experiment is Vitamin D3 receptor (Homo sapiens) (UniProt P11473). Kind of experiment: qHTS assay to identify small molecule agonists of the vitamin D receptor (VDR) signaling pathway (AID 743222; calls by dose curve). As to conditions: HEK293T VDR-UAS-bla, beta-lactamase FRET ratio, 16 h; series mostly up to 63.5 µM; activation: at the top concentration. The procedure, abridged:
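Beta-lactamase reporter readout (LiveBLAzer B/G FRET, 2 h RT) in VDR-bla cells after 16 h compound treatment at 37C, 5% CO2; cells pre-incubated 4 h before pin transfer of DMSO solutions.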
Regarding `CC1=C(C=O)C(C)(C)CC=C1`, the “activation” value was 3.89% [at 81.1 µM] (inactive).
The same measure, in the same setting: the result for `CC(C)CCOCc1ccccc1` reads 0.571% (inactive).
Same read-out and setting: in the case of `CC(C)(C)c1ccccc1` it was 7.29% (inactive); in that of `COc1ccc(Cc2cnc(N)nc2N)cc1OC`, 1.09% (inactive).
Still for that read-out and setting: in the case of `Cc1c2oc3c(C)ccc(C(=O)N[C@@H]4C(=O)N[C@H](C(C)C)C(=O)N5CCC[C@H]5C(=O)N(C)CC(=O)N(C)[C@@H](C(C)C)C(=O)O[C@@H]4C)c3nc-2c(C(=O)N[C@@H]2C(=O)N[C@H](C(C)C)C(=O)N3CCC[C@H]3C(=O)N(C)CC(=O)N(C)[C@@H](C(C)C)C(=O)O[C@@H]2C)c(N)c1=O` (I: T[dV]P[Sar][NMeV] / II: T[dV]P[Sar][NMeV]; ester I:1-I:C, II:1-II:C; linker I:N-II:N via Actinocin(9to1)) it was -22.5% (inactive).
On to `CC(C)(C)c1ccc(O)c(C(C)(C)C)c1`, for which the Potency result is “inactive”.
In the case of `CCCCC/C=C/CC1CC(=O)OC1=O` (configuration not stated), the “activation” value was -5.82% (inactive).
With `O=C(O[C@@H]1Cc2c(O)cc(O)cc2O[C@@H]1c1cc(O)c(O)c(O)c1)c1cc(O)c(O)c(O)c1`, the Potency entry was “inactive”.
With `CCC(C)(C)C(=O)O[C@H]1C[C@@H](C)C=C2C=C[C@H](C)[C@H](CC[C@@H]3C[C@@H](O)CC(=O)O3)[C@H]21`, the “activation” value was -10.1% (inactive).
In the case of `CC(C)(C)NC(=O)[C@@H]1CN(Cc2cccnc2)CCN1C[C@@H](O)C[C@@H](Cc1ccccc1)C(=O)N[C@H]1c2ccccc2C[C@H]1O`, the Potency entry is “inactive”.
Turning to `CCCCCCCCCCCCCCCCCl`, the “activation” value was -0.591% [at 29.5 µM] (inactive).
Same read-out and setting: the result for `CCC(CO)(CO)COCC(CC)(CO)CO` reads -2.31% (inactive); that for `CCCC(=O)c1ccccc1`, 12.1% (inactive); that for `CNCCC(Oc1ccc(C(F)(F)F)cc1)c1ccccc1` (configuration not stated), -6.85% (inactive).

The target is the same in the next experiment. The experiment is described as follows: qHTS assay to identify small molecule antagonists of the vitamin D receptor (VDR) signaling pathway (AID 743223; active means well fitted inhibition curve with a large enough effect in the signal ratio in the repeat runs, not every such curve was filed as active; the % refers to the signal ratio; further: potency means the concentration at half of the fitted maximal effect). As to conditions: VDR-UAS-bla HEK293T, beta-lactamase FRET ratio, 16 h; series mostly up to 61 µM; activity change, negative = inhibition: at the top concentration. Summed up: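 VDR-bla cells were plated, incubated 4 h at 37C, then given compound and 1alpha,25-dihydroxyvitamin D3 (3 nM final). After 16 h at 37C, LiveBLAzer B/G FRET substrate was added for 2 h at room temperature and fluorescence read.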
Take `O=C(O)CP(=O)(O)O`: the “activity change, negative = inhibition” value is -13.2% (inactive).
Still for that read-out and setting: in the case of `Cc1ccc(S(=O)(=O)Oc2ccc(N=Nc3ccc(-c4ccc(N=Nc5c(O)ccc6cc(S(=O)(=O)O)cc(S(=O)(=O)O)c56)c(C)c4)cc3C)cc2)cc1` it was 3.32% (inactive); in that of `COc1ccc(Cc2cnc(N)nc2N)cc1OC`, -12.9% (inactive).
In the case of `Nc1cc(Cl)c(-c2cc(Cl)c(N)cc2Cl)cc1Cl`, the Potency is 54.9 µM (active).
For the compound `Nc1ccc(O)cc1`, the “activity change, negative = inhibition” value is -14.3% (inactive).
For the compound `CC(C)(C)NC(=O)[C@@H]1CN(Cc2cccnc2)CCN1C[C@@H](O)C[C@@H](Cc1ccccc1)C(=O)N[C@H]1c2ccccc2C[C@H]1O`, the Potency entry was “inactive”.

System in a further experiment: not listed separately
Kind of experiment: qHTS assay to identify small molecule agonists of the vitamin D receptor (VDR) signaling pathway - cell viability counter screen (AID 743224). Further: nearly all actives have a fitted effect of over 50% in size. Further: potency means the concentration at half of the fitted maximal effect. As to conditions: VDR-bla HEK293T viability, CellTiter-Glo luminescence, 16 h; series mostly up to 62.6 µM; activity change, negative = cytotoxicity: at the top concentration. The procedure, abridged: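 Cytotoxicity counter screen: VDR-bla cells, 16 h compound exposure at 37C, 5% CO2; CellTiter-Glo luminescence, 30 min RT, same wells as bla read.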
Consider `CN(C)c1ccc(C(=C2C=CC(=[N+](C)C)C=C2)c2ccccc2)cc1`, for which the Potency was 219 nM (active) and 2.11 µM (active).
As to `Cc1ccc(S(=O)(=O)Oc2ccc(N=Nc3ccc(-c4ccc(N=Nc5c(O)ccc6cc(S(=O)(=O)O)cc(S(=O)(=O)O)c56)c(C)c4)cc3C)cc2)cc1`, the “activity change, negative = cytotoxicity” value was 2.42% (inactive).
On the same count and under the same terms, the result for `CC1=C(C=O)C(C)(C)CC=C1` reads -0.962% [at 81.1 µM] (inactive); that for `CC(C)CCOCc1ccccc1`, 10.4% (inactive).
The same measure, in the same setting: in the case of `CC(C)(C)c1ccccc1` it was 5.76% (inactive); in that of `COc1ccc(Cc2cnc(N)nc2N)cc1OC`, 6.97% (inactive).
As to `Cc1c2oc3c(C)ccc(C(=O)N[C@@H]4C(=O)N[C@H](C(C)C)C(=O)N5CCC[C@H]5C(=O)N(C)CC(=O)N(C)[C@@H](C(C)C)C(=O)O[C@@H]4C)c3nc-2c(C(=O)N[C@@H]2C(=O)N[C@H](C(C)C)C(=O)N3CCC[C@H]3C(=O)N(C)CC(=O)N(C)[C@@H](C(C)C)C(=O)O[C@@H]2C)c(N)c1=O` (I: T[dV]P[Sar][NMeV] / II: T[dV]P[Sar][NMeV]; ester I:1-I:C, II:1-II:C; linker I:N-II:N via Actinocin(9to1)), the Potency is 26.8 µM (active) and inactive.
`CC(C)(C)NCC(O)c1cc(O)cc(O)c1` (configuration not stated): the “activity change, negative = cytotoxicity” value was 12.4% (inactive).
`Cc1cc(C2(c3cc(C)c(O)cc3C)OS(=O)(=O)c3ccccc32)c(C)cc1O`: the Potency result is “inactive”.
The same measure, in the same setting: the result for `CC(C)(C)c1ccc(O)c(C(C)(C)C)c1` reads 34.5 µM (active) and 30.9 µM (active).
On to `CCCCC/C=C/CC1CC(=O)OC1=O` (configuration not stated), for which the “activity change, negative = cytotoxicity” value is -24.2% (inactive).
For the compound `O=S(=O)(O)c1ccc2nc(-c3ccccc3)[nH]c2c1`, the Potency is 13.1 µM (active).
As for `CC(=O)CC(C)=O`, the “activity change, negative = cytotoxicity” value is 0.931% [at 81.1 µM] (inactive).
On the same count and under the same terms, in the case of `O` it was -17.7% [at 81.1 µM] (inactive).
In the case of `O=C(O[C@@H]1Cc2c(O)cc(O)cc2O[C@@H]1c1cc(O)c(O)c(O)c1)c1cc(O)c(O)c(O)c1`, the Potency entry is “inactive”.
Same read-out and setting: in the case of `Nc1cc(Cl)c(-c2cc(Cl)c(N)cc2Cl)cc1Cl` it was 49 µM (active).
Regarding `O=C1OC2(c3ccc(O)cc3Oc3cc(O)ccc32)c2ccccc21`, the Potency entry was “inactive”.
`Nc1ccc(O)cc1`: the “activity change, negative = cytotoxicity” value was 9% (inactive).
Still for that read-out and setting: the result for `Nc1ccc2cc3ccccc3cc2c1` reads -0.683% [at 81.1 µM] (inactive); that for `CCC(C)(C)C(=O)O[C@H]1C[C@@H](C)C=C2C=C[C@H](C)[C@H](CC[C@@H]3C[C@@H](O)CC(=O)O3)[C@H]21`, 15.3% (inactive).
With `O=C(Nc1ccccc1SSc1ccccc1NC(=O)c1ccccc1)c1ccccc1`, the Potency is 12.4 µM (active) and 12.3 µM (active).
Still for that read-out and setting: in the case of `CCCCCC(=O)O[C@]1(C(C)=O)CC[C@H]2[C@@H]3CCC4=CC(=O)CC[C@]4(C)[C@H]3CC[C@@]21C` it was 43.4 µM (active) and inactive; in that of `CC(C)(C)NC(=O)[C@@H]1CN(Cc2cccnc2)CCN1C[C@@H](O)C[C@@H](Cc1ccccc1)C(=O)N[C@H]1c2ccccc2C[C@H]1O`, “inactive”.
`CCCCCCCCCCCCCCCCCl`: the “activity change, negative = cytotoxicity” value is -3.46% [at 29.1 µM] (inactive).
On the same count and under the same terms, in the case of `CCC(CO)(CO)COCC(CC)(CO)CO` it was 3.94% (inactive).
Turning to `c1cc(C(c2ccc(OCC3CO3)cc2)C(c2ccc(OCC3CO3)cc2)c2ccc(OCC3CO3)cc2)ccc1OCC1CO1` (configuration not stated), the Potency result is “inactive”.
`CCCC(=O)c1ccccc1`: the “activity change, negative = cytotoxicity” value is 5.58% (inactive).
Consider `CC(C)(c1ccccc1)c1ccc(Nc2ccc(C(C)(C)c3ccccc3)cc2)cc1`, for which the Potency entry is “inactive”.
Consider `CCN(CC)c1ccc2c(C)cc(=O)oc2c1`, for which the Potency entry was “inactive”.
On the same count and under the same terms, the result for `CCCCCCCCCCCCCC[P+](CCCC)(CCCC)CCCC` reads 6.88 µM (active) and 7.76 µM (active).
Consider `CC(N)=O`, for which the “activity change, negative = cytotoxicity” value is 8.01% [at 232 µM] (inactive).
Same read-out and setting: the result for `O=C1NCC2(CCN(CCc3ccccc3)CC2)O1` reads -1.16% (inactive).
The same measure, in the same setting: in the case of `NCCO` it was 0.176% (inactive).
Turning to `Nc1nc(=S)c2[nH]cnc2[nH]1`, the Potency is 1.74 µM (active) and 3.35 µM (active).
On the same count and under the same terms, the result for `CNCCC(Oc1ccc(C(F)(F)F)cc1)c1ccccc1` (configuration not stated) reads 48.4 µM (active) and inactive; that for `O=C(Oc1ccccc1)c1ccccc1O`, “inactive”.
Consider `CC(C(O)c1ccc(O)cc1)N1CCC(Cc2ccccc2)CC1` (configuration not stated), for which the “activity change, negative = cytotoxicity” value was -28.9% (inactive).
